# Measurements from PubChem BioAssay.
# Experiment: modulators of HCV replicon luciferase signal, primary screen, HCV replication inhibitor project, Huh7 cells, luciferase reporter (AID 1109);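 also: huh7 hepatoma cells harbouring a luciferase neomycin HCV replicon reporter; luciferase luminescence as measure of HCV replicon replication; test concentration not given here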
# Conditions: 48 h, higher = more signal
row,SMILES,z-score
1,CC(C)c1ccc(NN2C(C(O)c3ccc(N(C)C)cc3)C=CC3C(=O)N(c4ccccc4)C(=O)C32)cc1 (stereo unspecified),1.61
2,CC(C)NC(=O)[C@@H]1c2ccccc2C(=O)N(Cc2ccccc2)[C@H]1c1ccc(CO)cc1,-0.777
3,CCOC(=O)C[C@H]1[C@H](OC(=O)c2ccccc2-c2ccccc2)[C@@H](NC(=O)Cc2ccc(OC)cc2)c2cc(OCCCO)ccc2N1C(=O)c1ccccc1,-2.08
4,Cc1ccc(S[C@]2(C(=O)O)CC(=O)N(C3Cc4ccccc4C3)[C@@H]2c2ccc(CO)cc2I)cc1,-0.517
5,CC(C)(C)OC(=O)CC[C@@]1(C(=O)NCCN2CCOCC2)N=C(c2ccc(OCCCO)cc2)O[C@@H]1c1ccccc1,0.988
6,CCCN1C(=O)[C@@]2(CCC(=O)OC(C)(C)C)N=C(c3ccc(OCCCO)cc3)O[C@H]2c2ccccc21,-2.75
7,COCCOC(=O)N1C(=O)[C@@]2(c3cc(C#CCC(C(=O)OC)C(=O)OC)ccc31)[C@H](c1ccc(O)cc1)N1[C@H](c3ccccc3)[C@H](c3ccccc3)OC(=O)[C@H]1[C@@H]2C(N)=O,-0.633
8,N#Cc1ccc(NN2C(C(O)c3ccc([N+](=O)[O-])cc3)C=CC3C(=O)N(c4ccccc4)C(=O)C32)cc1 (stereo unspecified),0.69
9,COCC(=C=CC[C@H](O)c1ccc(OCCO)cc1)C[C@H](O)c1cc(Cl)cc(Cl)c1O,-3.96
10,CCOC(=O)C1=CC[C@@H](c2ccccc2)N(S(=O)(=O)c2ccc(C)cc2)[C@H]1C(=O)OCC,-3.08
11,CCCCCN1CC=CC23O[C@@H]4C=CCOC(=O)[C@@H]4[C@H]2C(=O)N(CCCO)[C@@H]3C1=O (stereo partly specified),-0.538
12,C[C@]1(C(=O)NCc2ccccc2)c2ccccc2C(=O)N(Cc2cc(F)cc(C(F)(F)F)c2)[C@H]1c1ccc(CO)cc1,-0.44
13,COc1ccc(C(O)C2C=CC3C(=O)NC(=O)C3N2Nc2ccccn2)cc1OCc1ccccc1 (stereo unspecified),-0.129
14,C=C(CCCC)C(=O)CC[C@H](OC(=O)c1cccnc1)c1cccc(OCCO)c1,-3.04
15,O=C1OCCC/C=C\[C@H]2OC34C=CCN(Cn5nnc6ccccc65)C(=O)[C@H]3N(CCCCCO)C(=O)[C@@H]4C12 (stereo partly specified),0.0311
16,CC(C)CNC(=O)[C@@H]1c2ccccc2C(=O)N(Cc2cc(C(F)(F)F)cc(C(F)(F)F)c2)[C@H]1c1ccc(CO)cc1,-0.195
17,CC(C)(C)N1CC=CC23O[C@@H]4C=CCOC(=O)[C@@H]4[C@H]2C(=O)N(CCCCCO)[C@@H]3C1=O (stereo partly specified),-0.394
18,CCOC(=O)C[C@H]1[C@H](OC(=O)c2ccc(-c3ccccc3)cc2)[C@@H](NC(=O)Cc2ccc(OC)cc2)c2cc(OCCCO)ccc2N1C(=O)c1ccc2ccccc2n1,-1.92

row,SMILES,z-score
1,COCCOC(=O)N1C(=O)[C@@]2(c3cc(C#CCNC(N)=O)ccc31)[C@H](c1ccc(O)cc1)N1[C@H](c3ccccc3)[C@H](c3ccccc3)OC(=O)[C@H]1[C@@H]2C(=O)Nc1nc2ccccc2s1,0.171
2,COc1ccc(C#Cc2ccc3c(c2)[C@]2(C(=O)N3)[C@H](C(=O)NC[C@H](O)c3ccccc3)[C@H]3C(=O)O[C@H](c4ccccc4)[C@H](c4ccccc4)N3[C@@H]2c2ccc(OCCO)cc2)cc1,-2.13
3,O=C1OCCC=C[C@H]2OC34C=CCN(Cc5ccccc5)C(=O)[C@H]3N(CCCO)C(=O)[C@@H]4C12 (stereo partly specified),-0.0946
4,COC(=O)[C@@]1(Cc2ccccc2)N=C(c2ccc(OCCCO)cc2)O[C@H]1c1ccccc1N=[N+]=[N-],-0.749
5,COc1ccc(NN2C(C(O)c3ccc(OC)c(OCc4ccccc4)c3)C=CC3C(=O)N(C4CCCCC4)C(=O)C32)cc1 (stereo unspecified),-1.21
6,C=CCC(OC(C)=O)[C@@H]1[C@@H](N(Cc2cccc3ccccc23)C(=O)c2cccc3ccccc23)c2cc(OCCCO)ccc2N1C(=O)c1ccc2ccccc2n1 (stereo partly specified),1.21
7,CC(C)CNC(=O)[C@@]1(c2ccc([N+](=O)[O-])cc2)CC(=O)N(CC23CC4CC(CC(C4)C2)C3)[C@@H]1c1ccc(CO)cc1I,-3.18
8,Cc1ccc(S[C@]2(C(=O)NCC(C)C)CC(=O)N(Cc3ccccc3Cl)[C@@H]2c2ccc(CO)cc2)cc1,-1.73
9,[N-]=[N+]=NCc1ccccc1C[C@]1(C(=O)O)N=C(c2ccc(OCCCO)cc2)O[C@H]1c1ccccc1,-0.748
10,Cc1ccccc1C(O)C1C=CC2C(=O)N(C)C(=O)C2N1Nc1ccccc1 (stereo unspecified),-0.712
11,O=C1O[C@H](c2ccccc2)[C@H](c2ccccc2)N2[C@H]1[C@@H](C(=O)N1CCN(c3ncccn3)CC1)[C@]1(C(=O)Nc3ccccc31)[C@H]2c1ccc(OCCO)cc1,-1.67
12,CCCCCN1CC=CC23O[C@@H]4/C=C\CCC(C)OC(=O)C4[C@H]2C(=O)N(CCCCCO)[C@@H]3C1=O (stereo partly specified),0.0822
13,CC(C)Cc1ccc(CN2CC[C@@H](NS(=O)(=O)c3ccccc3)C2)cc1,-4.17
14,C=CCC(OC(C)=O)[C@@H]1[C@@H](N(Cc2cccc3ccccc23)C(=O)c2ccc(C)cc2)c2cc(OCCCO)ccc2N1C(=O)Cc1ccc(OC)cc1 (stereo partly specified),-0.22
15,CN1C(=O)C2C=CC(C(O)c3ccccn3)N(Nc3ccccc3)C2C1=O (stereo unspecified),0.0435
16,COc1cccc(C(=O)O[C@H]2CC[C@]3(C)C4=C(CCC3C2(C)C)[C@]2(C)CC[C@H]([C@H](C)CCCC(C)C)[C@@]2(C)CC4)c1 (stereo partly specified),0.004
17,COc1ccc(C(=O)Nc2cccc(CN3C(=O)[C@@]4(O[C@@H](CCn5cc(CCO)nn5)[C@H]([Si](C)(C)c5ccc(OC)cc5)[C@H]4C)c4ccccc43)c2)cc1,-5.15
18,O=C1N(CCS(=O)(=O)c2ccccc2)Cc2ccccc2C[C@]12N=C(c1ccc(OCCCO)cc1)O[C@@H]2c1ccccc1,-2.19
